{"source": "PubChem BioAssay (NCI)", "note": "This is part of a sample that, as a whole, favours compounds with a hit. Of some 83,000 tested, about 20% had one in any assay.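 Single-concentration screen, 48 h exposure, 96-well plates. Endpoint: percent growth. Below 10 = active.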 Values without a mark were called inactive. Calls of active or inactive are those of the source.", "data": [{"test_system": "MDA-MB-468 breast", "test": "NCI-60 one-dose screen, 48 h (100 = growth as untreated, 0 = no growth, -100 = all killed)", "details": "10 µM unless noted", "values": [{"smiles": "CN1C(=O)C2(Nc3cc(Cl)ccc3S2)c2cc(Cl)ccc21", "note": "(stereo not drawn)", "growth": "106%"}, {"smiles": "NC(=O)CSc1oc(-c2ccccc2)nc1S(=O)(=O)c1ccc(Br)cc1", "growth": "73.9%"}, {"smiles": "C=C1C(=O)O[C@H]2[C@H]1CC/C(COC(=O)CSCSCC(=O)OC/C1=C/CC[C@@]3(C)O[C@H]3[C@H]3OC(=O)C(=C)[C@@H]3CC1)=C\\CC[C@@]1(C)O[C@@H]21", "growth": "-14.2% (active)"}, {"smiles": "COc1ccc(-c2ccc(-c3ccc(C(=N)N)cn3)s2)cc1OC", "growth": "92.6%"}, {"smiles": "CC(CN1CCN(CC(C)Nc2ccnc3cc(Cl)ccc23)CC1)Nc1ccnc2cc(Cl)ccc12", "note": "(stereo not drawn)", "growth": "-62.8% (active)"}, {"smiles": "Cc1ccc(-c2nc(C#N)c(S(=O)(=O)NCCO)o2)cc1", "growth": "37.1%"}, {"smiles": "COc1ccc(NC(=O)CCn2cnc3c(cc(-c4ccccc4)n3-c3ccccc3)c2=O)cc1", "growth": "79.5%"}, {"smiles": "COc1ccc(/C=C2/CN(CCC#N)C/C(=C\\c3ccc(OC)cc3)C2=O)cc1", "growth": "-28% (active)"}, {"smiles": "CCCCN(CCC)CCCCCCCCCCN1CCCc2ccccc21", "growth": "65.6%"}, {"smiles": "Nc1ccc(C(OC(=O)c2cc3ccccc3c(Cc3c(O)c(C(=O)OC(c4ccc(N)cc4)(c4ccc(N)cc4)c4ccc(N)cc4)cc4ccccc34)c2O)(c2ccc(N)cc2)c2ccc(N)cc2)cc1", "growth": "-23% (active)"}, {"smiles": "N#Cc1c(-c2ccccc2)nc(SCC(O)CN2CCOCC2)nc1N1CCOCC1", "note": "(stereo not drawn)", "growth": "76.7%"}, {"smiles": "O=C(C[C@@]1(O)C(=O)Nc2c(Cl)ccc(Cl)c21)c1ccc(C2CC2)cc1", "growth": "-4.24% (active)"}, {"smiles": "CCN(CC)CCCC(C)NCC(=O)NC(c1ccc2c(c1)OCO2)c1cc(Cl)c2cccnc2c1O", "note": "(stereo not drawn)", "growth": "16.6%"}]}]}
